Reference: PubChem BioAssay (NCI)
About 83,000 compounds went through this panel and 20% of them were active in at least one assay; those are over-represented in the sample as a whole.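 Step 1: grow cells in 96-well plates. Step 2: add test compound at a single concentration. Step 3: incubate 48 h. Step 4: record percent growth.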 Values without a mark were called inactive. Calls of active or inactive are those of the source.

system: MOLT-4 leukemia; experiment: NCI-60 one-dose screen, 48 h (100 = growth as untreated, 0 = no growth, -100 = all killed); settings: 10 µM unless noted
Experimental: Growth inhibition of the MOLT-4 human tumor cell line is measured as a screen for anti-cancer activity. Cells are grown in 96 well plates and exposed to the test compound for 48 hours. Compounds are tested at a single concentration, which is 10^-5 M for most compounds. The reported endpoint is percent growth (GI% or GIPRCNT), where numbers from 0 - 100% represent growth inhibition, and numbers from -100% - 0 represent cell death. For example, a value of 40 represents 60% growth inhibition. A value of 0 means no net growth occurred over the course of the experiment. A value of -40 indicates 40% of cells at the beginning of the experiment died by the end of the experiment. A value of -100 means all cells are dead at the end of the experiment.
NCI-60 Human Tumor Cell Lines Screen was performed using the standard one-dose NCI protocol, which is described in more detail at https://dtp.cancer.gov/discovery_development/nci-60/default.htm.
Compounds with GIPRCNT values below 10 were considered active. Activity score was based on GIPRCNT using the following formula: […]
Score is 0 for GIPRCNT values of 100 or above, 50 for GIPRCNT values of 0, and 100 for GIPRCNT values of -100.

Compound | growth
CC(=O)O[C@@H]1C2CCC3C(CC[C@@]4(C)C3CC[C@@H]4C(C)N(C)C)[C@@]2(C)CC[C@@H]1NC(=O)C=C(C)C (stereo not given in full) | -50.6% (active)
CC(C)(C)c1ccc(NS(=O)(=O)c2ccc3nc(NC(=O)c4cnccn4)[nH]c3c2)cc1 | 27.7%
Oc1cccc(CCc2ccc(Oc3cc(CCc4cccc(O)c4)cc(O)c3O)cc2)c1 | 18%
CCCCOc1ccc(/C=N/Nc2cc(C)nc3ccc(Br)cc23)cc1 | -26% (active)
CCOC(=O)c1ccc2c(c1)ncn2-c1ccc(NC(=O)Nc2cccc(C)c2)cc1 | 43.2%
O=C(Nc1ccc(NC(=O)c2cc(=O)[nH]c3ccccc23)cc1)Nc1cccc(Cl)c1 | 79.7%
O=C(Cn1c[n+](CC(=O)c2ccc(-c3ccccc3)cc2)c2ccccc21)Nc1cccc2cccnc12 | 11.4%
COc1ccc(C/C(=C(\C)c2ccc(OCCN3CCCC3)cc2)c2ccc(OCCN3CCCC3)cc2)cc1 | -17.5% (active)
CCOc1cccc(-c2nc(N)nc(Nc3ccccc3SSc3ccccc3Nc3nc(N)nc(-c4cccc(OCC)c4)n3)n2)c1 | 56.7%
O=C(Nc1ccc(-c2ccc3c(c2)NC(=O)/C3=C\c2ccc[nH]2)cc1)NC1CC1 | 94.2%
C=C1C(=O)O[C@H]2[C@H]1CC/C(CNC(=O)C(C)c1ccc(CC(C)C)cc1)=C\CC[C@@]1(C)O[C@@H]21 (stereo not given in full) | 0.34% (active)
COc1cc2c(cc1OC)C(=O)/C(=C/c1cc(C)c(O)c(C)c1)S2 | 24.5%
Cn1ccc2c1CC1CN(Cc3ccco3)C(=O)C1C2C(=O)O (stereo not given) | 103%
CCCCCN1C=C/C(=C\C(=O)N(C)c2ccc(Oc3ccccc3)cc2)c2ccccc21 | 70.8%
CCCCNC(=O)Oc1ccc(/C(=C(\C)c2ccccc2)c2ccc(OCCN3CCCCC3)cc2)cc1 | 53.8%
O=C(Nc1ccccc1C(=O)N/N=C(\c1ccccc1)c1ccccn1)c1ccc(F)cc1 | 12.8%
CC(=O)OC[C@]12CC[C@@H](C(=O)CBr)[C@@H]1[C@H]1CC[C@@H]3[C@@]4(C)CC[C@H](OC(C)=O)C(C)(C)[C@@H]4CC[C@@]3(C)[C@]1(C)CC2 | -5.01% (active)
CCN(CC)CCCC(C)Nc1cc(O)cc2cccnc12 (stereo not given) | 112%
O=C(Cc1ccc(/C=C/C(=O)c2ncc[nH]2)cc1)Nc1ccc(Cl)cc1 | 5.1% (active)
COc1cc(/C=C/C(=O)c2nc3cc(F)ccc3nc2C)cc(OC)c1OC | -18.6% (active)

Compound | growth
CC[C@]12C=CCN3CC[C@@]4(c5cc(NC(=O)CCC(=O)O[C@H]6CC[C@H]7[C@@H]8CCC9=CC(=O)CC[C@@H]9[C@H]8CC[C@]67C)c(OC)cc5N(C)[C@H]4[C@@](O)(C(=O)OC)[C@@H]1OC(C)=O)[C@@H]32 | 40.3%
COc1cc2oc(-c3cccc(C(=O)Nc4ccc(Cl)cc4)c3)cc(=O)c2c(O)c1OC | 74.1%
C[C@H]1[C@H](C)CC[C@]2(C(=O)NCC#CCN3CCN(C)CC3)CC[C@]3(C)C(=CC[C@@H]4[C@@]5(C)Cc6c([nH]c7ccccc67)C(C)(C)[C@@H]5CC[C@]43C)[C@H]12 | 44.6%
CN1[C@@H]2CC[C@H]1/C(=C\c1ccccc1)C(=O)/C2=C/c1ccccc1 | 14.9%
CCCCCN1C=C/C(=C\C(=O)N2CCCc3ccccc32)c2ccccc21 | 78.5%
COc1cc(NCCCCCNC(C)(C)C)c2ncccc2c1 | 105%
c1ccc2c(-c3nccs3)c[nH]c2c1 | 91.8%
O=C(c1ccccc1)N1N=C(c2ccc(-n3ccc(C(F)(F)F)n3)c(F)c2)CC1c1ccc[nH]1 (stereo not given) | 98.8%
Cc1ccc(-c2[nH][nH]c(=O)c2-c2nc3ccccc3s2)cc1 | 100%
Cc1ccc(S(=O)(=O)NNC(=O)/C(=C\c2ccc(Cl)cc2)c2nc3ccccc3s2)cc1 | 80.1%
CCCCCN1C=C/C(=C\C(=O)N(C)c2ccc(OC(F)(F)F)cc2)c2ccccc21 | 95.8%
COc1cc2nc(-c3ccc(Cl)cc3)cc(OCCCN3CCCCC3)c2cc1OC | 37.1%
NS(=O)(=O)c1ccc(CCn2c(SCC(=O)c3ccc(Cl)cc3)nc3ccccc3c2=O)cc1 | 97.6%
CC(=O)[C@@H]1CC[C@]2(CO)CC[C@]3(C)[C@H](CC[C@@H]4[C@@]5(C)CCCNC(C)(C)[C@@H]5CC[C@]43C)[C@@H]12 | 95.3%
Cc1ccc(C(=O)/C(=C\c2ccc([N+](=O)[O-])cc2)S(=O)Cc2ccc(F)cc2)cc1 (stereo not given) | 1.47% (active)
CCOC(=O)c1cc(C(=O)c2ccc(OC)c(OC)c2)n2c1ccc1ccccc12 | 89.6%
COc1cc2cc(CN3CCN(c4nccc(-c5ccc6ccccc6c5)n4)CC3)c(=O)[nH]c2cc1OC | 54.1%
COc1cc(/C=C/c2cc(O)c(C(C)=O)c(O)c2)cc2c1O[C@]1(C)CC[C@@H](O)C(C)(C)[C@H]1C2 | 20.2%
O=C(Cc1ccccc1)NNc1nc(Cl)nc(N2CCN(C(c3ccccc3)c3ccccc3)CC2)n1 | 36.3%
O=C(/C=C/c1ccc(Cl)cc1)c1ccc(NC(=O)N2CCN(c3cc4c(cc3F)c(=O)c(C(=O)O)cn4C3CC3)CC2)cc1 | 92.1%
